Laboratory results published in PubChem BioAssay AID430 (Sanford-Burnham Center for Chemical Genomics, 2006).
The campaign covered roughly 63,000 compounds. About 1,100 (1.7%) were called active. This is one part of a sample in which actives are shown more often than they occur. Potency and affinity values are given separately. Unmarked numbers belong to inactive results. Rule as the data show it: active = cytotoxicity above about 50%; inactive = the rest.

Test: HPDE-C7 pancreatic duct cell viability loss – fluorescence, HTS (AID 430);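 also: cells exposed to compound for 48 hours before viability readout; 0% = vehicle and 100% = reference cytotoxic drug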
Details: HPDE-C7 pancreatic duct cells viability, at 10 µM, stronger effect = higher value

SMILES | cytotoxicity
Cc1ccc(NC(=O)CSc2nnc(-c3ccco3)c(-c3ccco3)n2)cc1 | 82.6% (active)
COCCNc1oc(-c2ccccc2Cl)nc1C#N | -6%
COC(=O)CC(=O)CSc1nc2c(cc1C#N)CCCCC2 | 10.3%
COc1cc(NC(=O)Nc2ccccc2OC)c(OC)cc1NC(=O)CN1CCCCC1 | 1.9%
COc1ccc(OC)c(Nc2cc(C)nc3ccccc23)c1 | -3.8%
CCn1c2ccccc2c2cc(C3C(C#N)=C(C)NC(C)=C3C#N)ccc21 | -2.6%
CCOc1ccc(-c2nc(CSCC(=O)N3CCN(C(=O)c4ccco4)CC3)c(C)o2)cc1 | -10.8%
COc1ccccc1C(=O)Nc1nc2ccc(S(C)(=O)=O)cc2s1 | 2.7%
CCOC(=O)CSC1=C(C#N)C(c2ccc(Cl)cc2)CC(=O)N1 (stereo not given) | -16%
O=S(=O)(Nc1nc2ccccc2nc1NCc1ccco1)c1ccc(Cl)cc1 | 18.1%
O=C(c1cccc(COc2ccc(Cl)cc2Cl)c1)N1CCN(c2ccccn2)CC1 | 77.5% (active)
CC[C@H](C)C(=O)O[C@H]1C[C@@H](C)C=C2C=C[C@H](C)[C@H](CC[C@@H]3C[C@@H](O)CC(=O)O3)[C@H]21 | 57.6% (active)
COc1ccc(-c2cc(=O)n(-c3nc4ccccc4[nH]3)[nH]2)cc1 | 35%
O=C(CSc1nc(O)cc(=O)[nH]1)N1CCCc2ccccc21 | 2.5%
COc1ccc(-c2nnnn2CCc2ccccc2)cc1 | -7.2%
CCOc1ccc(-c2[nH]ncc2Oc2ccccc2OCC)c(O)c1 | 53.9% (active)
C=CCSC1=N/C(=C\C=C\c2ccco2)C(=O)S1 | 45.9%
COc1cc(C(=O)NCCc2ccc(S(N)(=O)=O)cc2)cc(OC)c1OC | 3.4%
COc1cc(C(=O)N2CCN(C(=O)c3ccccc3)CC2)cc(OC)c1OC | -2.2%
Cc1cc(Cl)ccc1OCc1nc(-c2ccc(O)cc2)n[nH]1 | 77.3% (active)

SMILES | cytotoxicity
O=C(c1cc2cc(Cl)ccc2oc1=O)N1CCCC1 | -1.3%
CCn1c2ccccc2c2cc(CN3CCN(C(=O)c4ccco4)CC3)ccc21 | -25.2%
Cc1ccc2[nH]c(=O)c(CN(CCc3ccccc3)Cc3nnnn3CC3CCCO3)cc2c1 (stereo not given) | 9.4%
O=c1c(C=NCCCn2ccnc2)c(-c2ccccc2)[nH]n1-c1nc2ccccc2s1 | 57.5% (active)
CCc1nnc(NC(=O)NCN2C(=O)C3C4C=CC(C4)C3C2=O)s1 (stereo not given) | 3%
O=C(Nc1ccc(N2CCN(C(=O)c3ccco3)CC2)c(Cl)c1)c1c(F)c(F)c(F)c(F)c1F | 56% (active)
CCOc1ccccc1NC(=O)CN(c1ccc(OC)cc1)S(=O)(=O)c1c(C)noc1C | 66.8% (active)
CSCCC(NC(=O)c1cc(CC(C)C)oc1C)C(=O)O (stereo not given) | -17.8%
O=C(Nc1ccc2c(c1)OCO2)C(c1ccccc1)N1CCCCC1 (stereo not given) | -14%
CCc1ccc(CCC(=O)Nc2sc3c(c2C#N)CCCC3)o1 | 72% (active)
Cc1cc(=O)c2ccccc2[nH]1 | -8.3%
CCCCCCN=CC1=C(O)C(C(=O)OC)C(C)(C)CC1=O (stereo not given) | 20.5%
CC(=O)C1=C(C)N=c2s/c(=C/c3ccc4c(c3)OCO4)c(=O)n2C1c1ccc(N(C)C)cc1 (stereo not given) | -3.5%
COc1ccc(/C(O)=C2/C(=O)C(=O)N(Cc3cccnc3)C2c2ccccn2)cc1 (stereo not given) | -4.2%
O=C(Nc1ccc(F)cc1F)c1cc(-c2ccco2)on1 | -5.3%
CC(C)(C)c1ccccc1NC(=O)c1ccco1 | 15%
NC(=O)c1cc2ccc(O)cc2oc1=Nc1ccccc1 | 5.3%
O=C(CCSc1ccccc1)Nc1ccc(S(=O)(=O)N2CCOCC2)cc1 | 1.8%
CCOC(=O)CS(=O)(=O)c1ccc2ccccc2c1 | -10.2%
CCOC(=O)c1oc2ccc(S(=O)(=O)N3CCC(C)CC3)cc2c1C | 16.8%

SMILES | cytotoxicity
O=C(COC(=O)CSCC(=O)N1CCCCC1)NCc1ccc(F)cc1 | -5.4%
Cc1ccc(-c2cc(-c3ccccc3Cl)[nH]n2)c(O)c1 | 67.3% (active)
CCOC(=O)N1CCC(N2CCN(S(=O)(=O)c3ccc(NC(C)=O)cc3)CC2)CC1 | -12.8%
CCCCc1cc(=O)oc2cc(C)c(CN3CCCC3)c(O)c12 | -12.4%
O=c1[nH]c(NCCO)nc2c1C1(CCCCC1)Cc1ccccc1-2 | 13.1%
CCCCOC(=O)Cn1c(=O)c2c(nc(Br)n2Cc2ccccc2)n(C)c1=O | -12.6%
CSc1nc(C2CC2)cc(-c2cccs2)c1C#N | 63.4% (active)
O=C(NCC(=O)N(c1ccc2c(c1)OCO2)C(C(=O)NC1CCCC1)c1ccncc1)c1ccco1 (stereo not given) | -5.8%
c1coc(C2Nc3cccc4cccc(c34)N2)c1 | 4.2%
COc1cccc(-c2cc(C(=O)Nc3c(C)nn(Cc4ccccc4C)c3C)no2)c1 | -3.2%
Nc1nc(NC(=O)c2ccco2)nn1-c1ccccc1 | 2%
S=c1[nH]nc(Cc2c[nH]c3ccccc23)o1 | -0.8%
CCN1C(=O)CC(N2CCC(C(=O)OC)CC2)C1=O (stereo not given) | -6.2%
Cc1ccc(N=c2oc3cc(O)ccc3cc2C(N)=O)cc1 | 3.9%
Cc1ccc(C2CC(=O)NC(SCc3ccccc3)=C2C#N)o1 (stereo not given) | 10.6%
COc1ccc2c3c(cccc13)OCC2=O | 8.3%
CCCn1c(NC(=O)c2ccc(Cl)c(S(=O)(=O)N3CCCC3)c2)nc2ccccc21 | 16.1%
Cn1cc(C(=O)N2CCN(C(=O)c3ccco3)CC2)c2c3ccccc3n(C)c2c1=O | -1.4%
CN(C)c1ccc(-c2nn3c(-c4ccncc4)nnc3s2)cc1 | -9.1%
Cc1ccc(Cc2c(C)nc3nc(SCC(=O)NCc4ccco4)nn3c2C)cc1 | 61.8% (active)
